Our source for the growth values is PubChem BioAssay (NCI).

Structures are written as SMILES. The panel holds about 83,000 compounds, 20% with a hit somewhere; the sample as a whole holds those more often.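 Assay: single dose, 48 h. Readout: percent growth (0 = no net growth; negative = cell death). Active: <10.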 A number with no mark means an inactive call. Activity calls are given as the source filed them.

Common to all, as to assay: NCI-60 one-dose screen, 48 h (100 = growth as untreated, 0 = no growth, -100 = all killed)
Holding throughout (conditions): 10 µM unless noted

Assay [1] concerns SK-MEL-2 melanoma.
In assay [2] the test system is EKVX NSCLC.
Assay [3] concerns SN12C renal.
Assay [4] concerns UO-31 renal.
The test system of assay [5] is TK-10 renal.
For assay [6], the system named is ACHN renal.
Assay [7] concerns CAKI-1 renal.
Assay [8] concerns A498 renal.
The subject of assay [9] is CCRF-CEM leukemia.
Assay [10] has as its system MOLT-4 leukemia.

On to `Cn1cc(-c2csc(-c3c[nH]c4ccc(Br)cc34)n2)c2cnccc21`, for which the growth in [1] was -65.7% (active); in [2], -78.3% (active); in assay [3] it was -87.2% (active); in [4], -96.3% (active); in assay [5], -83.9% (active); in assay [6] it was -98.6% (active). Further, the growth in assay [7] is -97% (active); in assay [8], -97.3% (active); in assay [9], -39% (active); in [10], -58.3% (active).

For `CC1(C)CC[C@]2(C(=O)O)CC[C@]3(C)C(=CC[C@@H]4[C@@]5(C)C/C(=C/O)C(=O)C(C)(C)[C@@H]5CC[C@]43C)[C@@H]2C1`, the growth in [1] was 104%; in assay [2] it was 88.6%; in [3], 65.7%; in assay [4] it was 57.7%; in assay [5] it was 58.1%; in [6] it was 20%. Besides, the growth in assay [7] was 48.6%; in [8], 85.6%; in assay [9], 16.3%; in assay [10], 7.85% (active).

Turning to `CCOC(=O)Cn1c(O)c(N=Nc2ccc(S(N)(=O)=O)cc2)c2cc(Br)ccc21`, the growth in assay [1] was 88.8%; in assay [2], 83.3%; in assay [3], 88.2%; in assay [4], 87.5%; in assay [5] it was 86.4%; in assay [7], 86.4%. The growth in assay [8] was 91.4%; in [9], 53.4%; in assay [10] it was 77%.

Regarding `C1=CN2CC(c3ccccc3)=NNC2c2ccccc21` (stereo not given), the growth is 89.7% in [1]; 73.4% in assay [2]; 88.8% in [3]; 53.8% in [4]; 120% in assay [5]; 65.2% in [7]. The growth was 104% in [8], 88.3% in assay [9] and 40.2% in [10].

For the molecule `Cc1ccc(NC(=S)NNC(=S)NNc2ccccc2)cc1C`, the growth in [1] was 91.2%; in assay [2] it was 108%; in [3], 101%; in assay [4], 77.2%; in assay [5] it was 104%; in [7] it was 95%. In addition, the growth is 93.7% in assay [8], 44.4% in assay [9] and 45% in [10].

`OB(O)c1cccc(-c2nc3ccc4[nH]ncc4c3c3c2CCCC3)c1`: the growth is 81.1% in assay [1]; 65.6% in assay [2]; 48.8% in [3]; 35.1% in [4]; 29.3% in assay [5]; -11.5% (active) in assay [7]. Besides, the values for the growth in assay [8], in assay [9] and in [10] were 15.2%, 32.2% and 28.7%, respectively.

Consider `C=CC(=O)NCc1ccc(Nc2nccc(-c3ccc(N4CCCC4)c(C#N)c3)n2)cc1`, for which the growth in assay [1] was 35.8%; in assay [2] it was 62.8%; in assay [3] it was 41.3%; in [4], 17.5%; in assay [5], 37.3%; in assay [7], -1.86% (active). In addition, the growth in [8] is 54%; in assay [9] it was 49.1%; in [10], 20%.

With `O=C(c1cc2ccccc2o1)c1nn(-c2ccccc2)/c(=N/N=Cc2cn(-c3ccccc3)nc2-c2cc3ccccc3oc2=O)s1`, the growth is 100% in assay [1]; 92.7% in assay [2]; 113% in assay [3]; 68.5% in assay [4]; 107% in assay [5]; 79.1% in [7]. Also, the growth in assay [8] is 116%; in assay [9] it was 92.8%; in assay [10] it was 93.3%.

Consider `Oc1ccc(CCn2c(O)c(/C=C3\CN=c4ccccc4=N3)sc2=S)cc1`, for which the growth in [1] was 91.5%; in assay [2], 80.8%; in assay [3] it was 47.5%; in assay [4] it was 28.9%; in [5], 30.8%; in assay [7], 34.3%. Besides, the growth in assay [8] is 37.3%; in assay [9], 7.79% (active); in assay [10], 35.9%.

In the case of `N#Cc1c(-c2cccs2)cc(-c2cccnc2)[nH]c1=O`, the growth in [1] was 113%; in assay [2], 105%; in assay [3], 95.2%; in [4] it was 78%; in assay [5], 109%; in assay [7], 96.1%. Moreover, the growth in assay [8] was 141%; in assay [9], 94.7%; in [10] it was 108%.

`CC(C)NC1CCC(Nc2ccnc3cc(Cl)ccc23)CC1` (stereo not given): the growth was 116% in [1]; 97.1% in assay [2]; 102% in assay [3]; 68.8% in [4]; 86.8% in assay [5]; 121% in [7]. Moreover, the figures for the growth in assay [8], in assay [9] and in [10] were 89.2%, -32.1% (active) and 69.2%, respectively.

With `CN(CCn1sc(=O)n(Cc2ccccc2)c1=O)Cc1ccc2c(Cl)cc(Cl)c(O)c2n1`, the growth is 66.9% in assay [1]; 35.9% in assay [2]; 34.7% in assay [3]; -11.7% (active) in assay [4]; 63.7% in [5]; 46.4% in assay [7]. Further, the growth in assay [8] was 68.4%; in assay [9], 27.6%; in assay [10], 27.7%.

On to `COc1cccc(/C=C/C(=O)c2cc3c(N)c(C(=O)Nc4ccccc4)sc3nc2C)c1`, for which the growth in assay [1] was 25.6%; in assay [2] it was 75.8%; in assay [3], 8.27% (active); in assay [4] it was 11.8%; in assay [5], 40.1%; in assay [6] it was 33.5%. In addition, the growth in assay [7] is 15.4%; in assay [8], 58.8%; in assay [9], 7.86% (active); in assay [10] it was 20.8%.
